The list is not random: actives were taken first. Their share in the collection is about 1.3%.
Mito fusion act: blocks mitochondrial division or promotes mitochondrial fusion. S. cerevisiae fusion-defective mutant growth rescue, CellTiterGlo 48 h. Potency, µM (doses to about 46.1 µM), without a hit: at the highest dose growth rescue (activation), hits mostly activators. hit rate 0.23% among 320,000. AID 485298; further: potency means the concentration at half of the fitted maximal effect; % of control where 0% means no effect; nearly all actives have a fitted effect of over 45% in size
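Luminescent cell viability in 1536-well qHTS format served as the measure of rescued growth in ts fusion-mutant S. cerevisiae cultured on non-fermentable YPEG for 48 hours at 37C.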
BCR signal inh: chronic active BCR signaling inhibition; ABC-DLBCL IkBa-CBG/CBR reporter, luminescence ratio, 4 h; Potency, µM (highest dose often 46.1 µM), for inactives: at the top dose activity change, negative = inhibition, most hits filed as inhibitors; hit rate 0.05% among 340,000; AID 493014; active means well fitted inhibition curve with a large enough effect in the signal ratio, with a control signal flat, not every such curve was filed as active; inconclusive means small, poorly fitted or top-dose-only effect, or effect the other way, or a change in a side signal; the % refers to the signal ratio;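 further: potency means the concentration at half of the fitted maximal effect; plate controls were basal doxycycline-induced cells for no effect and cells given 10 µM MG132 for full effect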
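Compounds up to 46 uM were incubated four hours with TMD8 cells whose green CBG68 luciferase is fused to IkappaBalpha; red CBR luminescence normalised the signal, and concentration-effect curves were fitted to fusion, red and ratio data.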
TCR act: T cell receptor activation; primary human leukocytes, anti-CD3, IL-2 HTRF, 48 h; Potency, µM (series often up to 9.22 µM), without a hit: at the highest dose activation of IL-2 secretion, most hits filed as activators; 330,000 tested, under 10 active; AID 504894; further: % of control where 0% means no effect
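Primary human leukocytes were stimulated with a-CD3 beads plus compounds for 48 hr without co-stimulation; secreted IL-2 was quantified by HTRF using a-IL-2-K (europium cryptate) and a-IL-2-d2, excited at 320nm with acceptor emission read at 665nm.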
PTHR1 ag: agonists of human PTHR1 parathyroid hormone receptor; HEK293 GP2 PTHR1 cells, GloSensor cAMP luminescence, 1 h; Potency, µM (doses to about 115 µM), without a hit: at the highest dose activation, most hits filed as activators; hit rate 0.075% among 410,000; AID 743266; further: potency means the concentration at half of the fitted maximal effect; nearly all actives have a fitted effect of over 55% in size
Target sequence (Q03431 whole entry, looked up): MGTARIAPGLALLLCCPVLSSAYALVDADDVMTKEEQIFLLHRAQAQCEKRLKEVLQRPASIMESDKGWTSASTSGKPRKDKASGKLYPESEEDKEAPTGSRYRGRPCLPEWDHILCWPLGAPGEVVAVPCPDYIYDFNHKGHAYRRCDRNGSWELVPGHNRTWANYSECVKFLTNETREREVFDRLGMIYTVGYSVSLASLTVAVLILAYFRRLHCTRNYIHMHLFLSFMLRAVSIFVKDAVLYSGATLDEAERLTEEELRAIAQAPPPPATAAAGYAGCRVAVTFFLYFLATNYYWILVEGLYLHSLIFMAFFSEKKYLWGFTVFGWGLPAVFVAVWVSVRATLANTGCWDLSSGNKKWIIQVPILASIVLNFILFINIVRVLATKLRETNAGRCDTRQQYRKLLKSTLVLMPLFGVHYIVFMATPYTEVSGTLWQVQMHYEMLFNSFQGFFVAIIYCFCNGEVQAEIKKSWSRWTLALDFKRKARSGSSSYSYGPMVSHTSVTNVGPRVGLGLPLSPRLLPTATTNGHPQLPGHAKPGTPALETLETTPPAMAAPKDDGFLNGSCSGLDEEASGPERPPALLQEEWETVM
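HEK-293-derived GP2 cells expressing PTHR1 and a GloSensor cAMP reporter, 3,000/well, plated overnight, given luciferin plus IBMX (each 0.5 mM as added) for 1 h at 37 °C, then compound for 1 h at 37 °C. Luminescence was read after 15 min at room temperature.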
BRCA1 expr up: BRCA1 expression activation; MCF7-BRCA1-FFLuc reporter, luminescence, 48 h; response scale: scaled: vehicle 0%, 10 µM genistein 100%; Potency, µM (series often up to 46.1 µM), for inactives: top-dose activation, usual class: activators; hit rate 1.1% among 380,000; AID 624202; further: potency means the concentration at half of the fitted maximal effect; nearly all actives have a fitted effect of over 80% in size
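MCF7-BRCA1-FFLuc cells, 2000/well in phenol-red-free MEM, attached 2 h then treated 48 h at 37 C. Luciferase luminescence read 15 min after reagent; normalized to genistein maximum activation (10microM) and DMSO, concentration-response fitted.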
IL-2 act: IL-2 activation. IL-2 activation reporter assay, cell-based qHTS; stimulated with anti-CD3/CD4/CD28 beads; in transgenic mouse T cells. activation, % (series mostly up to about 46 µM). hit rate 0.065% among 360,000. AID 652025; in the data active means activation above about 50%; inconclusive means mostly about 30% to 49%; further: 0% is about no effect
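EGFP and DsRed fluorescence is measured by plate cytometry in unstimulated transgenic mouse T cells exposed to compound for 60 minutes, then stimulated 18 hours at 37 degrees C with anti-CD3/anti-CD4 beads plus anti-CD28.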
Active calls of the source: *; ! = repeats disagree; [ ] = remark or other dose. Unless noted, the call rests on the fitted dose curve; in most records, active means well fitted curve in the direction sought with a large enough effect; inconclusive means small, poorly fitted or top-dose-only effect, or another doubt; inactive means no such curve, though single readings can be large; an effect the other way counts as inactive or inconclusive.

Results for C=C[C@@H]1C[C@@]1(C)[C@@H](NP(=O)(c1ccccc1)c1ccccc1)c1ccccc1 ?
Mito fusion act: 18µM*; BCR signal inh: -1%; TCR act: -2%; PTHR1 ag: -21%; BRCA1 expr up: -23%; IL-2 act: 2

How did [O]=[Sb]([OH])([OH])[c]1ccccc1 do in these assays?
BRCA1 expr up: 12%

How did CN(C)c1ccc(N=O)cc1 do in these assays?
BRCA1 expr up: 0%

Results for CN(C(=O)CNC(=O)OCc1ccccc1)c1ccc(Br)cc1C(=O)c1ccccc1Cl ?
Mito fusion act: 13µM*; BCR signal inh: inconclusive; TCR act: -1%[46.1 µM]; PTHR1 ag: -45%; BRCA1 expr up: -38%; IL-2 act: 0

How did c1ccc(CCCN2CCN(CCOC(c3ccccc3)c3ccccc3)CC2)cc1 do in these assays?
Mito fusion act: 7.3µM*; TCR act: 3%; PTHR1 ag: -68%; BRCA1 expr up: -10%; IL-2 act: -1

How did C[C@@H]1CNC(=O)c2c(C(=O)Nc3ccc(CNC(=O)OC(C)(C)C)cc3)ncn21 do in these assays?
PTHR1 ag: -93%; BRCA1 expr up: -43%; IL-2 act: -5

How did O=C(CNC(=O)c1ccc(Br)cc1)Nc1ccc(Br)cc1C(=O)c1ccccc1 do in these assays?
Mito fusion act: 18µM*; BCR signal inh: -3%; TCR act: -3%[46.1 µM]; PTHR1 ag: -33%; BRCA1 expr up: -58%; IL-2 act: -3

Results for O=C1NC(=S)NC(=O)C1=Cc1ccc(OCc2ccccc2)cc1 ?
TCR act: -72%; PTHR1 ag: -25%; BRCA1 expr up: 13µM*; IL-2 act: 2

What do the screens show for `C=C(COC(=O)CCC(=O)O)CC1CC(O)[C@]2(C)OC3CC4OC5C[C@]6(C)O[C@]7(C)CCC8OC9C[C@]%10(C)OC%11C(C)=CC(=O)OC%11CC%10OC9C[C@@H](C)C8OC7CC6O[C@]5(C)C/C=C\C4OC3CC2O1` (stereo partly specified)?
Mito fusion act: 16µM*; BCR signal inh: 2%; TCR act: 10%; PTHR1 ag: -15%; BRCA1 expr up: -6%; IL-2 act: 0

Results for Clc1ccc2c(c1)C(c1ccccc1Cl)=NCc1nnc(N3CCN(CCOc4ccccc4)CC3)n1-2 ?
Mito fusion act: 13µM*; BCR signal inh: inconclusive; TCR act: -5%; PTHR1 ag: inactive; BRCA1 expr up: -45%; IL-2 act: 0

What do the screens show for `Cc1ccc(-n2c(=O)[nH]c3ccccc3c2=O)cc1[N+](=O)[O-]`?
PTHR1 ag: 0%; BRCA1 expr up: 11µM*; IL-2 act: 0

How did O=c1[nH]c2ccccc2c(=O)n1-c1cccc(Cl)c1 do in these assays?
Mito fusion act: 6%; BCR signal inh: -8%; TCR act: -4%; PTHR1 ag: -72%[57.5 µM]; BRCA1 expr up: 46%; IL-2 act: -1

How did CN(C)c1ccc(N=Cc2c(O)n(CCC3=CCCCC3)c(=O)[nH]c2=O)cc1 do in these assays?
Mito fusion act: 0%; BCR signal inh: 1%; TCR act: 7%; PTHR1 ag: -22%; BRCA1 expr up: -1%; IL-2 act: 206*

Results for CC(=O)O[C@H]1CC[C@@]2(C)C(=CC[C@@H]3[C@@H]2CC[C@]2(C)C(=O)CC[C@@H]32)C1 ?
Mito fusion act: 14µM*; BCR signal inh: -23%; TCR act: -7%; PTHR1 ag: -4%; BRCA1 expr up: 2%; IL-2 act: -1

How did CC1(C)OC1COc1c2occc2cc2ccc(=O)oc12 (stereo unspecified) do in these assays?
Mito fusion act: 6%; BCR signal inh: 3%; TCR act: 6%; PTHR1 ag: -12%; BRCA1 expr up: -21%; IL-2 act: 0

How did Cc1ccc(-c2ccc(=O)n(CCC(=O)N3CCC4(CC3)OCCO4)n2)cc1 do in these assays?
Mito fusion act: 0%; BCR signal inh: -9%; TCR act: 1%; PTHR1 ag: inconclusive; BRCA1 expr up: 11µM*; IL-2 act: -1

What do the screens show for `CC(=O)O/C(=C1\CC2C3CC=C4CC(OC(C)=O)CCC4(C)C3CCC2(C)C1=O)C(F)(F)F` (stereo unspecified)?
TCR act: -2%; PTHR1 ag: inactive; BRCA1 expr up: -58%; IL-2 act: -5

How did CCCCCCCCCCCCCC(=O)O[C@@H]1[C@@H](C)[C@@]2(O)[C@@H](C=C(CO)C[C@@]3(O)C(=O)C(C)=C[C@@H]23)C2C(C)(C)[C@@]21OC(C)=O (stereo partly specified) do in these assays?
Mito fusion act: 16µM*

What do the screens show for `CC1=Nc2cc(C(=O)N3CCC4(CC3)OCCO4)ccc2Sc2ccc(Cl)cc21`?
Mito fusion act: 16µM*; BCR signal inh: inconclusive; TCR act: 0%; PTHR1 ag: inactive; BRCA1 expr up: -21%; IL-2 act: -5

Results for CCN(CC)c1ccc(/C=N/NC(=O)c2ccoc2C)c(O)c1 ?
Mito fusion act: -7%; BCR signal inh: inconclusive; TCR act: 9%; PTHR1 ag: inactive; BRCA1 expr up: -6%; IL-2 act: -3

How did CC(=O)c1ccc(Oc2nc(C)nc3c2oc2ccccc23)cc1 do in these assays?
BCR signal inh: 5%; PTHR1 ag: -40%

Results for O=C(Nc1ccc(Br)cc1C(=O)c1ccccc1)c1ccccc1 ?
PTHR1 ag: inactive

What do the screens show for `CC(C)(C)C(=O)c1cn(CC(=O)NCc2ccco2)c2ccccc12`?
Mito fusion act: -2%; BCR signal inh: -1%; TCR act: 1%; PTHR1 ag: -58%; BRCA1 expr up: 5.6µM*; IL-2 act: 0

How did Clc1ccc(CCC(Cn2ccnc2)Sc2c(Cl)cccc2Cl)cc1 (stereo unspecified) do in these assays?
Mito fusion act: 0.56µM*; BCR signal inh: inconclusive; TCR act: -1%; PTHR1 ag: -42%; BRCA1 expr up: -15%; IL-2 act: 0

How did Cc1ccc(NC(=O)c2ncn(CC(=O)NCc3ccc4c(c3)OCO4)n2)cc1C do in these assays?
BCR signal inh: 2%; TCR act: -4%[46.1 µM]; PTHR1 ag: -21%; BRCA1 expr up: 11µM*; IL-2 act: 0

What do the screens show for `Cc1nonc1OCCNc1ccc([N+](=O)[O-])c2cccnc12`?
Mito fusion act: inconclusive; BCR signal inh: 5%; TCR act: 0%[46.1 µM]; PTHR1 ag: -25%; BRCA1 expr up: -6%; IL-2 act: -3

Source: PubChem
